# Several values for one entry are separate records, joined by “and”; a condition that tells them apart may be missing. Identical values can stand only once. Records with an inconclusive call do not appear. Where a call stands in place of a potency, no number is given. Some compounds were tested as several samples or in several runs, with calls that do not always agree. Activity calls are given as the source filed them. Unless noted, calls follow the shape of the dose curve; as a rule, active = well fitted curve in the direction sought with a large enough effect; inconclusive = small, poorly fitted or top-dose-only effect, or another doubt; inactive = no such curve, though single readings can be large; an effect the other way counts as inactive or inconclusive.
# Assays:
# [1] = target: Glutathione peroxidase 1 (Homo sapiens) (UniProt P07203); assay: Primary qHTS Assay for Inhibitors of Recombinant Selenoprotein Glutathione Peroxidase 1 (GPX1) (AID 1845191); also: nearly all actives have a fitted effect of over 65% in size; also: potency is read from the fitted curve at half-maximal effect
# Glutathione peroxidase 1 (Homo sapiens), sequence (P07203 whole entry, looked up): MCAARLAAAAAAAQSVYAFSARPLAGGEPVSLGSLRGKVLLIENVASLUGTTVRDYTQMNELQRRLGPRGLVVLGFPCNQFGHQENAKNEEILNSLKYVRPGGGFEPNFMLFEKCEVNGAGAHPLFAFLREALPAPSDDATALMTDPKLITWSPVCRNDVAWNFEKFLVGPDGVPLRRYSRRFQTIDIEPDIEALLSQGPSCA
# Outline: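 NADPH consumption tracked by fluorescence at 340/450 nm between t=0 and t=15 min, room temperature. Final mix: 10 nM GPX1, 100 nM glutathione reductase, 1 mM GSH, 0.5 mM NADPH, 0.5 mM cumene hydroperoxide, 0.01% BSA; 30 min compound–enzyme preincubation.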
# [2] = target: Phospholipid hydroperoxide glutathione peroxidase GPX4 (Homo sapiens) (UniProt P36969); assay: Primary qHTS Assay for Inhibitors of Recombinant Selenoprotein Glutathione Peroxidase 4 (GPX4) (AID 1845192); also: nearly all actives have a fitted effect of over 65% in size; also: potency is read from the fitted curve at half-maximal effect
# Phospholipid hydroperoxide glutathione peroxidase GPX4 (Homo sapiens), sequence (P36969 whole entry, looked up): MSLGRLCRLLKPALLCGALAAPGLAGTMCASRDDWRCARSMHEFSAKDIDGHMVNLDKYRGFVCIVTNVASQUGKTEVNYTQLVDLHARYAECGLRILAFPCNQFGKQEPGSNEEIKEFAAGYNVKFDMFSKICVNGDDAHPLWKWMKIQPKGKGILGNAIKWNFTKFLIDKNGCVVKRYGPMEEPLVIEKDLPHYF
# Outline: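 NADPH consumption followed by fluorescence at 340/450 nm, t=0 and after 15 min at room temperature. Reaction started with cumene hydroperoxide (0.5 mM final) after 30 min compound–GPX4 preincubation; final 200 nM GPX4, 100 nM GR, 1 mM GSH, 0.5 mM NADPH.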
# [3] = target: Luciferin 4-monooxygenase (Photinus pyralis) (UniProt P08659); assay: Primary firefly luciferase (FLuc) qHTS assay for identification of artifact compounds. (AID 1845220); also: nearly all actives have a fitted effect of over 60% in size
# Outline: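 Cell-free, 1536-well qHTS. Buffer pH 7.6 with 0.01% Tween-20 and 0.05% BSA; 10 uM D-luciferin, 10 uM ATP; 10 nM P. pyralis luciferase; luminescence after 5 min.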
# [4] = Primary fluorescence-based thiol-reactive (MSTI) qHTS assay for identification of artifact compounds. (AID 1845221);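 also: thiol-reactive compounds lower the probe fluorescence signal; nearly all actives have a fitted effect of over 65% in size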
# Outline: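 Curve-fitted percent inhibition (4-parameter Hill) derived from fluorescence, Ex 525/Em 598 nm, scaled with Acetyl-MSTI and MSTI; 1 h incubation at room temperature.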
# [5] = tested on: Nanoluciferase (engineered Oplophorus gracilirostris luciferase); assay: Primary Nanoluciferase (NLuc) qHTS assay for identification of artifact compounds. (AID 1845222)
# Outline: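 Compounds are pinned into diluted (1:55) conditioned medium of NLuc-expressing S16 cells and held 15 min at room temperature protected from light. Nano-Glo substrate follows, and luminescence is read 5 min later.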
# [6] = Primary redox qHTS assay for identification of artifact compounds. (AID 1845223)
# Outline: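 Redox-cycling detection via DTT (250 uM final) oxidation coupled to Amplex Red (25 uM)/HRP (250 mU/mL) in HBSS. 15 min preincubation plus 30 min after DTT, room temperature. Ex/Em 525/598 nm; 4-parameter Hill fit against DMSO and 10 uM DA3003.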
# [7] = qHTS drug screen for cell cycle checkpoint inhibitors in PARPi-resistant BRCA-mutant ovarian cancer cell lines. (AID 1963452; calls by dose curve); conditions: PEO1/OlaR viability, CellTiter-Glo luminescence, 96 h, stronger effect = lower value
# Outline: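 PEO1, PEO4 and PEO1/OlaR ovarian cancer cells, 600 per well, exposed 96 h at 37C to a dilution series. Viability read by CellTiter-Glo luminescence, normalized to DMSO and empty wells; activity summarized as Z-AUC.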
# [8] = qHTS profiling for inhibitors of Plasmodium falciparum proliferation (AID 504749); also: nearly all actives have a fitted effect of over 60% in size; also: potency is read from the fitted curve at half-maximal effect; conditions: P. falciparum in erythrocytes, SYBR Green DNA, 72 h, at 28.7 µM (top of the series)
# Outline: (§1)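 SYBR Green fluorescence of parasite DNA, read after lysis and overnight dark incubation, measured growth over 72 h in erythrocyte culture at 0.3% parasitemia and 2.5% hematocrit. Data normalised to DMSO and 0.29 uM artemisinin, with plate-drift correction.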
# [9] = tested on: 3D7; assay: as above; conditions: P. falciparum in erythrocytes, SYBR Green DNA, 72 h; series mostly up to 28.7 µM
# Outline: as §1
# [10] = tested on: 7G8; assay: as above; conditions: P. falciparum in erythrocytes, SYBR Green DNA, 72 h; series mostly up to 28.7 µM
# Outline: as §1
# [11] = tested on: AA1029; assay: as above; conditions: P. falciparum in erythrocytes, SYBR Green DNA, 72 h; series mostly up to 28.7 µM
# Outline: as §1
# [12] = KB-3-1 P-gp reporter qHTS against the NCATS DSHEA and TCM libraries (AID 1919975)
# Outline: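 72 h exposure of KB-3-1 cells (DMEM, 10% FBS) to DSHEA/TCM samples, concentration-response; cell viability measured as CellTiter-Glo luminescence after 30 min at room temperature.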
# [13] = qHTS Counterscreen for compound interference against the NCATS DSHEA and TCM libraries (AID 1919978); conditions: firefly luciferase detection reagent interference, luminescence
# Outline: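 Read-out is luminescence after 30 min at RT with luciferin detection reagent. Before that, compounds (19.5 nM to 39.8 uM final) sat 15 min at RT with 1 uM D-luciferin or 100 mM potassium phosphate buffer. PTC124 served as intraplate control.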
# [14] = Dual reporter qHTS for agonist of Pregnane X Receptor (hPXR) against the NCATS DSHEA and TCM libraries: Fluorescence readout (AID 1920058)
# Outline: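 Cells were plated at 2000 per well and allowed to attach for 5 h. Test substances were pinned in and incubated roughly 24 h. CellTiter-Fluor was then added and fluorescence measured after 1 h.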
# [15] = target: Nuclear receptor subfamily 1 group I member 2 (Homo sapiens) (UniProt O75469); assay: Dual reporter qHTS for agonist of Pregnane X Receptor (hPXR) against the NCATS DSHEA and TCM libraries: Luminescence readout (AID 1920059)
# Nuclear receptor subfamily 1 group I member 2 (Homo sapiens), sequence (O75469 whole entry, looked up): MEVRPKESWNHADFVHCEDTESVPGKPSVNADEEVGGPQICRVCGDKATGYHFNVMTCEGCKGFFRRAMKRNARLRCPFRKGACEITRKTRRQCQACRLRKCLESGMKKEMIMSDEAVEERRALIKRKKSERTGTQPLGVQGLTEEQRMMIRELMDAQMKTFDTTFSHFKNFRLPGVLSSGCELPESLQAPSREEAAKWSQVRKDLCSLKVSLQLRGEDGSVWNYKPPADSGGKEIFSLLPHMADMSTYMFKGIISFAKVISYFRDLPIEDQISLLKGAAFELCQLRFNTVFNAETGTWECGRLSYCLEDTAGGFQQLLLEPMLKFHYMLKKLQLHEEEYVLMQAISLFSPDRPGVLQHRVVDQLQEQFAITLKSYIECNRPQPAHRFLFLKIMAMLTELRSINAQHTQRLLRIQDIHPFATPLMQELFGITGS
# Outline: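 Luminescent PXR reporter read (ONE-Glo) after a CellTiter-Fluor viability read, following 24 h, 37C treatment of HepG2 cells stably carrying hPXR-Luc.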
# [16] = target: Nuclear receptor subfamily 1 group I member 2 (Homo sapiens) (UniProt O75469); assay: Dual reporter qHTS for antagonist of Pregnane X Receptor (hPXR) against the NCATS DSHEA and TCM libraries: Luminescence Readout (AID 1920060);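 also: HepG2 cells carrying hPXR luciferase reporter stimulated with rifampicin at 2 µM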
# Outline: (§2)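 hPXR-Luc HepG2 cells exposed 24 h at 37 C to compounds with 2 uM rifampicin in antagonist mode; luciferase luminescence measured by ONE-Glo, with CellTiter-Fluor viability read beforehand.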
# [17] = Dual reporter qHTS for antagonist of Pregnane X Receptor (hPXR) against the NCATS DSHEA and TCM libraries: Fluorescence Readout (AID 1920061)
# Outline: as §2
# [18] = measured here: PEO1 parental Z-AUC
structure (smiles),measurement,setting,value
O=C(c1ccc(Cl)cc1)N1CCN(c2ccc([N+](=O)[O-])c3ncccc23)CC1,Potency,[1],inactive
same,Potency,[2],inactive
CC(=O)N[C@H](C(=O)O)C(C)(C)SN=O,Potency,[1],inactive
same,Potency,[2],inactive
Oc1cc2c(cc1O)CN(C(=S)NCCc1ccc(Cl)cc1)CCC2,Potency,[1],inactive
same,Potency,[2],inactive
O=C(O)c1cc(=O)c2ccccc2[nH]1,Potency,[1],inactive
same,Potency,[2],inactive
CO[C@@]1(NC(=O)Cc2cccs2)C(=O)N2C(C(=O)O)=C(COC(N)=O)CS[C@@H]21,Potency,[1],6.4 µM (active)
same,Potency,[2],inactive
O=C(Nc1ccncc1)c1cc([N+](=O)[O-])ccc1Cl,Potency,[1],inactive
same,Potency,[2],inactive
Nc1ncnc2c1ncn2[C@@H]1O[C@H](COP(=O)(O)OP(=O)(O)OP(=O)(O)OP(=O)(O)OC[C@@H]2O[C@H](n3cnc4c(N)ncnc43)[C@@H](O)[C@H]2O)[C@@H](O)[C@H]1O,Potency,[1],inactive
same,Potency,[2],inactive
CCCCC#Cc1nc(NC)c2ncn([C@@H]3O[C@H](CO)[C@@H](O)[C@H]3O)c2n1,Potency,[1],inactive
same,Potency,[2],inactive
CC(C)NCC(O)COc1cccc2ccccc12 (centres undefined),Potency,[1],inactive
same,Potency,[2],inactive
CCN(CC)CCCCNc1ncc2cc(-c3c(Cl)cccc3Cl)c(NC(=O)NC(C)(C)C)nc2n1,Potency,[1],20.2 µM (active)
same,Potency,[2],7.18 µM (active)
same,Potency,[3],inactive
same,outcome,[4],inactive
same,Potency,[5],inactive
same,outcome,[6],inactive
COc1cc(CNC(=O)CCCC/C=C/C(C)C)ccc1O,Potency,[1],inactive
same,Potency,[2],inactive
same,Potency,[3],inactive
same,outcome,[4],inactive
same,Potency,[5],inactive
same,outcome,[6],inactive
same,Z-AUC,[7],1.64 (inactive)
same,Z-AUC,[7]; [18],1.45
same,Z-AUC,[7]; measured here: PEO4 Z-AUC,1.46
same,"activity, negative = inhibition",[8]; parasite line A,-2.8% (inactive)
same,"activity, negative = inhibition",[8]; parasite line B,8.8% (inactive)
same,Potency,[9],inactive
same,Potency,[10],inactive
same,Potency,[11],inactive
COc1cc(/C=C/C(=O)N2CCN(CC(=O)N3CCCC3)CC2)cc(OC)c1OC,Potency,[1],inactive
same,Potency,[2],inactive
same,Potency,[3],inactive
same,outcome,[4],inactive
same,Potency,[5],inactive
same,outcome,[6],inactive
same,"activity, negative = inhibition",[8]; parasite line A,1.12% (inactive)
same,"activity, negative = inhibition",[8]; parasite line B,8.7% (inactive)
same,Potency,[9],inactive
same,Potency,[10],10 µM (active)
same,Potency,[11],inactive
CC1(C)S[C@@H]2[C@H](NC(=O)[C@H](NC(=O)N3CCN(S(C)(=O)=O)C3=O)c3ccccc3)C(=O)N2[C@H]1C(=O)O,Potency,[1],inactive
same,Potency,[2],inactive
same,Potency,[3],inactive
same,outcome,[4],inactive
same,Potency,[5],inactive
same,"activity, negative = inhibition",[8]; parasite line A,-8.81% (inactive)
same,"activity, negative = inhibition",[8]; parasite line B,-7.98% (inactive)
same,Potency,[9],inactive
same,Potency,[10],inactive
same,Potency,[11],inactive
CN[C@H](CC(C)C)C(=O)N[C@H]1C(=O)N[C@@H](CC(N)=O)C(=O)N[C@H]2C(=O)N[C@H]3C(=O)N[C@H](C(=O)N[C@H](C(=O)O)c4cc(O)cc(O)c4-c4cc3ccc4O)[C@H](O)c3ccc(c(Cl)c3)Oc3cc2cc(c3O[C@@H]2O[C@H](CO)[C@@H](O)[C@H](O)[C@H]2O[C@H]2C[C@](C)(N)[C@H](O)[C@H](C)O2)Oc2ccc(cc2Cl)[C@H]1O,Potency,[1],inactive
same,Potency,[2],inactive
same,Z-AUC,[7],-0.534 (inactive)
same,Z-AUC,[7]; [18],-0.325
same,Z-AUC,[7]; measured here: PEO4 Z-AUC,-1.21
C[C@H](O)[C@H](O)[C@H]1CNc2nc(N)[nH]c(=O)c2N1,Potency,[1],18 µM (active)
same,Potency,[2],20.2 µM (active)
same,Potency,[3],inactive
same,outcome,[4],inactive
same,Potency,[5],inactive
same,outcome,[6],inactive
COC(=O)C1=C(C)NC(C)=C(C(=O)OC)C1c1cccc(NC(=O)NCCCN2CCC(c3cccc(OC)c3)CC2)c1,Potency,[1],inactive
same,Potency,[2],inactive
same,Potency,[3],inactive
same,outcome,[4],inactive
same,Potency,[5],inactive
same,outcome,[6],inactive
O=C(Nc1ccc2c(c1)CCN(Cc1ncn[nH]1)C2)c1ccccc1-c1ccc(C(F)(F)F)cc1,Potency,[1],inactive
same,Potency,[2],inactive
same,Potency,[3],inactive
same,outcome,[4],inactive
same,Potency,[5],inactive
same,outcome,[6],inactive
same,Z-AUC,[7],-0.0591 (inactive)
same,Z-AUC,[7]; [18],-0.291
same,Z-AUC,[7]; measured here: PEO4 Z-AUC,0.47
CCCCCCCCCCCCCCCCCC(=O)O,Potency,[1],inactive
same,Potency,[2],inactive
same,outcome,[12],inactive
same,max response,[13],4.77% (inactive)
same,outcome,[14],inactive
same,outcome,[15],inactive
same,outcome,[16],inactive
same,outcome,[17],inactive
same,"activity, negative = inhibition",[8]; parasite line A,-10.1% (inactive)
same,"activity, negative = inhibition",[8]; parasite line B,-2.97% (inactive)
same,Potency,[9],inactive
same,Potency,[10],inactive
same,Potency,[11],inactive
CC1(C)[C@@H](O)CC[C@]2(C)[C@H]3C(=O)C=C4[C@@H]5C[C@@](C)(C(=O)O)CC[C@]5(C)CC[C@@]4(C)[C@]3(C)CC[C@@H]12,Potency,[1],inactive
same,Potency,[2],inactive and 8.91 µM (active)
same,Potency,[3],inactive
same,outcome,[4],inactive
same,Potency,[5],inactive
same,outcome,[6],inactive
same,Z-AUC,[7],0.796 (inactive)
same,Z-AUC,[7]; [18],1.38
same,Z-AUC,[7]; measured here: PEO4 Z-AUC,0.997
same,"activity, negative = inhibition",[8]; parasite line A,-3.83% (inactive)
same,"activity, negative = inhibition",[8]; parasite line B,-0.325% (inactive)
same,Potency,[9],inactive
same,Potency,[10],inactive
same,Potency,[11],inactive
CCN1/C(=C/C(C)=O)Sc2ccc(OC)cc21,Potency,[1],inactive
same,Potency,[2],inactive
same,Z-AUC,[7],0.945 (inactive)
same,Z-AUC,[7]; [18],0.672
same,Z-AUC,[7]; measured here: PEO4 Z-AUC,0.802
N#C/C(=C\c1ccc(O)c(O)c1)C(=O)NCc1ccccc1,Potency,[1],inactive
same,Potency,[2],inactive
same,Z-AUC,[7],1.6 (inactive)
same,Z-AUC,[7]; [18],1.01
same,Z-AUC,[7]; measured here: PEO4 Z-AUC,0.772
O=C1NC(=O)/C(=C/c2ccc3nccnc3c2)S1,Potency,[1],inactive
same,Potency,[2],inactive
same,Z-AUC,[7],1.93 (inactive)
same,Z-AUC,[7]; [18],0.559
same,Z-AUC,[7]; measured here: PEO4 Z-AUC,0.611
O=C(O)Cc1cccc(-c2cc(CCCCCCc3ccc(O[C@H]4O[C@H](CO)[C@@H](O)[C@H](O)[C@@H]4O)c(-c4cccc(CC(=O)O)c4)c3)ccc2O[C@H]2O[C@H](CO)[C@@H](O)[C@H](O)[C@@H]2O)c1,"activity, negative = inhibition",[1],-5.05% [at 0.4 µM] (inactive)
same,"activity change, negative = inhibition",[2],-19% [at 0.409 µM] (inactive)
same,outcome,[3],inactive [at 0.464 µM]
same,"activity change, negative = thiol reactive",[4],33.1% [at 0.461 µM] (inactive)
same,"activity, negative = inhibition",[5],3.7% [at 0.464 µM] (inactive)
same,redox activity (% of DA3003),[6],1.45% [at 0.461 µM] (inactive)
CC(=O)SCC(CC(=O)c1ccc(C)cc1)C(=O)O (centres undefined),Potency,[1],inactive
same,Potency,[2],inactive
same,outcome,[4],inactive
same,Potency,[5],inactive
same,outcome,[6],inactive
Fc1ccc2[nH]c(CN3CCN(c4ccccn4)CC3)cc2c1,Potency,[1],inactive
same,Potency,[2],inactive
same,Potency,[3],inactive
same,outcome,[4],inactive
same,Potency,[5],inactive
same,outcome,[6],inactive

# Source: PubChem BioAssay (NCATS)
